NPYLR7 ag = mosquito NPYLR7 agonism. HEK293T NPYLR7/Galpha15, GCaMP6s calcium fluorescence. activation, % at 10 µM. hit rate 0.15% among 270,000. AID 1259423; in the data active = activation above about 40%;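 also: 0% = vehicle and 100% = reference agonist at the receptor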
hcGAS inh = human cGAS inhibition; recombinant h-cGAS, ATP depletion, Kinase-Glo luminescence; inhibition, % at 12.5 µM; AID 1259398; Q8N884; hit rate 0.081% among 290,000;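 also: 0% = vehicle reaction and 100% = reaction without DNA for no activity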
Target sequence (Q8N884 whole entry, looked up): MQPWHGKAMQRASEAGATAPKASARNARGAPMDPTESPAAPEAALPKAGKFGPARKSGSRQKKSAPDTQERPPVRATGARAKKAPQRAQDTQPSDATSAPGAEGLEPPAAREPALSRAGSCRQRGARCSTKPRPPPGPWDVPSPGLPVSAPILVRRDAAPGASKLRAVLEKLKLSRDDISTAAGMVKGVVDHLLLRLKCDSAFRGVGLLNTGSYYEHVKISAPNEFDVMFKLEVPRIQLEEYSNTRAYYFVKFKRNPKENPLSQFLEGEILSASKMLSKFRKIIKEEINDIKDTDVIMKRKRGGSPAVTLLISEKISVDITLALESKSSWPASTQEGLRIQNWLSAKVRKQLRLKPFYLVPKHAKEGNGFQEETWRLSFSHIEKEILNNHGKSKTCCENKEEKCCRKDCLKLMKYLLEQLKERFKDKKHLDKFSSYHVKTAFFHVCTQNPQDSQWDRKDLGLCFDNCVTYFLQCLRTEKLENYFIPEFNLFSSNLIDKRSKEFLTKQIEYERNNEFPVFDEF
mcGAS lum = inhibitors of mouse cGAS. hit rate 0.15% among 160,000. Q8C6L5. inhibition, % at 12.5 µM. recombinant cGAS, Kinase-Glo ATP depletion luminescence;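 also: 0% = negative control wells and 100% = reference inhibitor with no enzyme activity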
* marks the source's active call; other numbers are inactive results; nt = not tested or not shown; ! = not active in a repeat. Most compounds without a hit are left out; they make up all but 0.24% or so of the library. Rule as the data show it, unless noted: active = inhibition above about 40%; inactive = the rest.

SMILES	NPYLR7 ag	hcGAS inh	mcGAS lum
COc1ccc(C(=O)C=Cc2cc(OC)c(O)c(OC)c2)cc1F	64*	-4	5
O=C1CCCCCN1CO	-6	83*	3
CCN1C(=Cc2cc(C)[n+](CCOC)c(C)c2)Sc2ccccc21	124*	4	nt
O=S(=O)(Nc1cc(S(=O)(=O)N2CCOCC2)ccc1O)c1ccc2c(c1)CCC2	-1	-1	nt
CCc1ccc(/C=C2\Oc3c(ccc4c3CN(C3CCS(=O)(=O)C3)CO4)C2=O)cc1 (centres undefined)	66*	0	-1
CCC(OC1CCCC1)C(=O)N(C)CC(C)C#N (centres undefined)	1	-22	nt
O=S(=O)(NCc1ccc2c(c1)CCC2)c1cccc2nsnc12	0	-6	nt
O=C(c1ccccc1)c1ccc2c3c(cccc13)C(=O)N(c1ccccc1)C2=O	-15	4	1
Cc1csc(C(OC(=O)c2ccc(Cl)s2)C(F)(F)F)n1 (centres undefined)	4	-11	-18
O=C(CN1CCCC1c1ccccc1)NCc1ccccc1 (centres undefined)	3	-5	nt
COCCCN(Cc1ccc(C(C)(C)C)cc1)Cc1cccn1Cc1cccc(C)c1	41*	-10	-5
N#C/C(=C\c1ccc(O)c(O)c1)C(=O)c1ccc(O)c(O)c1	16	19	15
CCN1/C(=C/C2=CC(=O)CC(C)(C)C2)Sc2ccccc21	60*	-5	nt
Oc1oc(-c2ccc(Cl)cc2)nc1C=Nc1ccccc1Br	-4	2	-2
CCC(=O)C(C#N)c1nnc(-c2ccccc2)s1 (centres undefined)	8	56*	nt
CCN1C(=O)Cc2cc(NS(=O)(=O)CC)ccc21	1	-6	-9
COc1ccc(-c2[nH]n(-c3nc4ccccc4s3)c(=O)c2C=NCCN2CCOCC2)cc1	-3	-3	nt
CCn1cnnc1CN(C)C(=O)c1cc2c(cc1OC)CCC2	1	-1	nt
CCN(CC)CC[n+]1c(C)cc(C=C2Sc3ccccc3N2C)cc1C	44*	11	nt
COC(=O)c1ccc(C=CC(=O)c2ccc(O)c(OC)c2)cc1	0	-4	44*
NS(=O)(=O)c1ccc2[nH]c(=O)c3n[nH]c(=O)n3c2c1	11	4	nt
Cn1ncc2c(N3CCC(C(=O)NC4CCCCC4)CC3)ncnc21	-1	-18	-9
Cc1cc(O)c(CN2CCN(CCO)CC2)c2c1C(=O)/C(=C/c1ccc(F)cc1)O2	15	-7	-7
Nc1nc(NCc2ccccc2)nc(N2CCCCC2)c1[N+](=O)[O-]	-2	-4	nt
CCN(CC)C(=O)COC(=O)c1cccc(N2CC(=O)C(c3nc4ccccc4s3)C2=N)c1 (centres undefined)	-1	-8	-6
SMILES	NPYLR7 ag	hcGAS inh	mcGAS lum
COc1cc2oc(=O)c3c4c(cc5ccc(c1CCN(C)C)c2c53)OCO4	2	44*	52*
Nn1c(O)c(C2=c3cc([N+](=O)[O-])ccc3=NC2=O)sc1=S	1	-4	nt
Cc1cc(C)cc(-c2nc3cc(C)ccn3c2NC(=O)CCl)c1	-10	-6	42*
CC(=O)[C@@H]1SC(=N)C(C#N)[C@H]1c1cccs1 (some centres undefined)	-5	7	2
COc1cc(NS(=O)(=O)NCc2ccccc2)cc(OC)c1	6	-5	nt
CC(C)(C)C1CCc2c(sc(NC(=O)Cn3cnc([N+](=O)[O-])n3)c2C(N)=O)C1 (centres undefined)	-10	-3	-6
COc1cc(C)nc(-c2ccccc2OCc2nc(CC3CC3)no2)n1	12	-12	nt
CN(C)c1ccc(/C=C2/SC(=S)N(CC(=O)O)C2=O)cc1	71*	3	-8
COc1cc(CNCCN(C)C)cc2c1OCO2	2	-7	-4
CCc1nnc(-c2cc3ccccc3n2CC(=O)Nc2ccc(C(N)=O)cc2)o1	-2	-5	-10
CC(NCCC(c1ccccc1)c1ccccc1)c1ccccc1 (centres undefined)	59*!	-4	-5
CCOC(=O)c1cc(Br)cc(F)c1NC(=O)COC	1	5	nt
S=c1[nH]nc(-c2sc3ccccc3c2Cl)o1	0	50*!	47*
CN1CCc2c(sc(NC(=O)CN3C(=O)c4ccccc4C3=O)c2-c2nc3ccccc3s2)C1	2	0	-6
Cc1cccc(C)c1NC(=O)CN(C)CC(O)c1ccc(OC(F)F)cc1 (centres undefined)	6	-7	nt
CCC(=O)Nc1sc2c(c1-c1nc3ccccc3s1)CCN(C(C)=O)C2	0	-5	nt
O=c1oc2c(CN3CCN(CCO)CC3)c(O)ccc2cc1-c1nc2ccccc2s1	66*	-5	nt
Fc1cc(F)cc(C2C=C(c3ccco3)Nc3ncnn32)c1 (centres undefined)	78*	8	nt

Bioassay records as filed in PubChem.
